CHO-K1 Ca PAM: counter-screen for M1 PAMs: effect in parental CHO-K1 cells. 360,000 compounds, 0.02% hits. activation, % at 3 µM. ATP EC20, Fluo-8 calcium fluorescence; 0% at ATP EC20, 100% at ATP max;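 active = activation above the run cutoff, the mean activation of all test compounds plus 3 SD, cut at about 40% in these data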;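 also: peak over basal fluorescence ratio in a 140 s read after ATP addition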
CHRM1 antagonist: human CHRM1 antagonism; CHO-K1 hM1, Fluo-8 calcium fluorescence, ACh EC80 antagonist; inhibition, % at 3 µM; 360,000 compounds, 1.3% hits;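 active = percent inhibition above its own plate's cutoff, namely the mean of that plate's compound wells plus 3 SD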;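 also: peak over basal fluorescence ratio during 140 s after agonist addition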
Target sequence (P11229 whole entry, looked up): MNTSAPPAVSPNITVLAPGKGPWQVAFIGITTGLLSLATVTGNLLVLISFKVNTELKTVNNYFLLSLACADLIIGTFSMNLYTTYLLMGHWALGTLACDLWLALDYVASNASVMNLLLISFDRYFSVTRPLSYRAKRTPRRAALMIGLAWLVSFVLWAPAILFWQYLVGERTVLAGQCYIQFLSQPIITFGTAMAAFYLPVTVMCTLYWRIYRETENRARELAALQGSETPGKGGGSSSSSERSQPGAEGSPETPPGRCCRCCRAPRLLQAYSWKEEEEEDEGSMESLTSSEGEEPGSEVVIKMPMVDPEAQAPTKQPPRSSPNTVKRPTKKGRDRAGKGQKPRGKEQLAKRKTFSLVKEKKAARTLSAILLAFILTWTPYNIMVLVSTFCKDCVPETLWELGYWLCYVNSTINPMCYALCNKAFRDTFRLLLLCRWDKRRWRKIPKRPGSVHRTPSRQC
CHO-K1 Ca antag: nonselective inhibitor or artifact in parental CHO-K1 cells. ATP-induced calcium, Fluo-8 fluorescence. inhibition, % at 3 µM. 360,000 compounds, 0.6% hits;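 active = inhibition above a per-plate cutoff, the plate's mean sample inhibition plus 3 SD, cut at about 24% in these data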
M1 PAM: potentiates human M1 receptor response to acetylcholine. P11229. CHO-K1 hM1, Fluo-8 calcium fluorescence, ACh EC20; 0% = ACh EC20, 100% = maximal ACh. activation, % at 3 µM. 360,000 compounds, 0.088% hits; in the data active = activation above about 19%, passing the limit was not always enough
CHRM1 agonist: human M1 muscarinic receptor agonism; activation, % at 3 µM; 360,000 compounds, 0.33% hits; CHO-K1 hM1, Fluo-8 calcium fluorescence, agonist mode; 0% DMSO, 100% acetylcholine EC100; P11229; AID 588814;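 active = activation above the run's mean compound activation plus 3 SD, cut at about 16% in these data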;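 also: peak over basal fluorescence ratio within a 140 s kinetic read after compound addition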
CHO-K1 Ca ag: nonselective activator or artifact in parental CHO-K1 cells; Fluo-8 calcium fluorescence; scaled to maximal ATP response, vehicle zero; activation, % at 3 µM; 360,000 compounds, 0.48% hits; in the data active = activation above about 15%;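 also: untransfected CHO-K1 host cells lacking M1 receptor as counterscreen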
Numbers stand for hits; i = inactive. Hits are enriched below; roughly 2.3% of the tested compounds scored in any of these assays.

SMILES	CHO-K1 Ca PAM	CHRM1 antagonist	CHO-K1 Ca antag	M1 PAM	CHRM1 agonist	CHO-K1 Ca ag
CC(=O)N[C@@H](CC(=O)O)C(=O)O	i	i	i	i	i	i
Cc1cc(C)cc(OCCn2nnc3ccccc32)c1	i	i	i	i	i	i
CNC(=O)c1cc2cc(OC)ccc2oc1=O	i	i	i	i	i	i
OC(c1ccc(Cl)cc1)c1ncc(-c2cccc(C(F)(F)F)c2)[nH]1 (stereo not given)	i	i	i	i	i	i
O=C(NC1CC2CCCC(C1)N2Cc1ccccc1)c1cccc(Cl)c1 (stereo not given)	i	i	i	i	i	i
O=C(CCNS(=O)(=O)c1cccc2nsnc12)N1CCN(c2ccccn2)CC1	i	89	i	i	i	i
C=CC#CC[N+]1(CC#Cc2ccccc2)CCOCC1	i	i	i	i	i	i
COC(=O)c1ccc(C(=O)N(C)C2CCCN(Cc3ccccc3F)C2)cc1 (stereo not given)	i	i	i	i	i	i
COC(=O)c1ccc(CSc2nnc(C)n2N)o1	i	i	i	i	i	i
c1csc(CNc2nc(NCC3CCCCC3)c3sccc3n2)c1	i	i	i	i	i	i
COc1ccc(C(=O)NNC(=S)NC(=O)c2cccs2)cc1	i	i	i	i	i	i
O=C(Nc1cccc(Cl)c1)c1ccccc1NC(=O)C1CCCCC1C(=O)O (stereo not given)	i	i	i	i	i	i
COc1ccc(CCNC(=O)Nc2ccccc2[N+](=O)[O-])cc1	i	i	i	i	27	i
CCN1CCN(c2ccc(N3CCN(S(=O)(=O)c4cccc([N+](=O)[O-])c4)CC3)nn2)CC1	i	34.2	i	i	i	i
CCOC(=O)N1CCN(S(=O)(=O)c2ccc(Cl)cc2)CC1	i	i	i	i	i	i
N#CC(C#N)=Cc1c[nH]c(=O)c(C#N)c1Nc1ccccc1	i	i	i	i	i	i
NS(=O)(=O)c1ccc(-n2cccc2C=O)cc1	i	i	i	i	i	18
Cc1onc(-c2ccccc2)c1NC(=O)Nc1ccc(OC(F)F)cc1	i	i	i	i	i	24.7
CN(c1ccccc1C(=O)Nc1ccc(S(=O)(=O)N2CCOCC2)cc1)S(=O)(=O)c1ccccc1	i	43	i	i	i	i
CC1CCCN(C(=O)CNS(=O)(=O)c2cccs2)C1 (stereo not given)	i	i	i	i	i	i
COc1ccc(NC(=O)CSc2nnc(-c3cccs3)n2N)cc1S(N)(=O)=O	i	i	i	i	i	i
CC(C)(C)OC(=O)NC1CC2CCCC(C1)N2Cc1ccccc1 (stereo not given)	i	98	i	i	i	i
CSc1ccccc1NC(=O)CN(C)C(=O)C1CC(=O)N(C(C)c2ccccc2)C1 (stereo not given)	i	i	i	i	i	i
CCC1CCCCN1C(=O)COC(=O)c1ccc(Br)o1 (stereo not given)	i	i	i	i	i	i
CC1Sc2ccc(S(=O)(=O)N3CCC(C(=O)Nc4cccc(Cl)c4)CC3)cc2NC1=O (stereo not given)	i	i	i	i	i	i
SMILES	CHO-K1 Ca PAM	CHRM1 antagonist	CHO-K1 Ca antag	M1 PAM	CHRM1 agonist	CHO-K1 Ca ag
N=c1c2c3c(sc2nc2n1CCCCC2)CCCCC3	i	92	i	i	i	i
COc1ccc(C(=O)Oc2cc(C)c(CN3CCOCC3)cc2C)cc1OC	i	i	i	i	i	i
O=C1NC[C@H](c2ccccc2)OC(=O)[C@@H](Cc2ccc(F)cc2)C/C=C\C[C@H]1CC(=O)N(CCO)Cc1ccccc1	i	34	i	i	i	i
Brc1ccc2ncnc(Nc3cccc4ccccc34)c2c1	i	i	i	i	i	19
CCOC(=O)Nc1ccc2c(c1)N(C(=O)CN1CCN(C)CC1)c1ccccc1S2	i	75	i	i	i	i
CCN1/C(=C\C=C(C(C)=O)C(C)=O)Sc2ccccc21	i	i	i	i	i	17
CN1CCC2(CC1)N=C(c1ccc(F)cc1)C(=S)N2C(=O)c1ccc(C(C)(C)C)cc1	i	48.8	i	i	i	i
CC(=O)Nc1ccc(NS(=O)(=O)c2ccc3c(c2)oc(=O)n3C)cc1	i	i	i	i	i	i
CC(C)c1ccc(N(CC(=O)NC2CCCC2)C(=O)CCC(=O)Nc2nccs2)cc1	i	i	i	i	i	i
COc1ccc(-c2csc(NC(C)=O)n2)cc1OC	i	i	i	i	i	i
CC(=O)c1ccc(OCC(=O)NCCC2=CCCCC2)cc1	i	i	i	24	i	i
Cc1cc(C(=O)NN=C2CCCCCC2)c(C)o1	i	i	i	i	i	i
O=C(CNC(=O)c1ccc(S(=O)(=O)N2CCCC2)cc1)N/N=C/c1ccc(Cl)cc1	i	i	i	i	i	i
CCOc1ccc(C(=O)OC(C)CN2CCN(C)CC2)cc1 (stereo not given)	i	i	i	i	i	i
COc1cc(CN(CCN(C)C)Cc2ccccc2)ccc1OCc1ccccc1	i	51	i	i	i	i
CN(/N=C/c1ccc(-c2ccc([N+](=O)[O-])cc2)o1)c1ccccc1	i	i	30.1	i	i	17.1
CCOC(=O)C1CCCN(C(=S)Nc2ccc(C)cc2C)C1 (stereo not given)	i	83	i	i	85	i
FC(F)Sc1ccc(NC(=S)NC2CCCCC2)cc1	i	i	i	i	i	i
O=C(NCC(c1ccco1)N1CCCC1)c1cccc(NS(=O)(=O)c2ccc(Br)cc2)c1 (stereo not given)	i	50	i	i	i	i
O=C(Nc1cccc(S(=O)(=O)NC2=NCCCCC2)c1)c1ccc(Cl)cc1	i	i	i	i	i	i
COC(=O)C1=NN(C(=O)c2cccc(Br)c2)C(O)(c2ccc(Cl)cc2)C1 (stereo not given)	i	i	i	i	42	i
CN(CC(=O)NNC(=O)Cc1ccccc1F)S(=O)(=O)c1ccc(Cl)cc1	i	i	i	i	i	i
COc1ccc(-c2n[nH]c(C)c2-c2ccc(Cl)cc2)c(O)c1	i	i	i	i	i	i
COc1ccc(-n2nc(C(=O)NCC(=O)NCCCN3CCC(C)CC3)c3ccccc3c2=O)cc1Cl	i	i	i	i	i	i
CCCC(=O)N1CCN(c2ccc(NC(=O)c3cc4ccccc4o3)cc2Cl)CC1	i	55.5	i	i	i	i
COc1ccc(-n2ncc3c(N4CCN(Cc5ccccc5)CC4)ncnc32)cc1	i	22.6	i	i	i	i
Cc1ccc(C)c(OCCC(=O)OCC(=O)NCc2ccccc2)c1	i	i	i	i	i	i
Cc1csc(=O)n1CCC(=O)N(C)Cc1c(F)cccc1Cl	i	i	i	i	i	i
